HT1080NT lethal = qHTS for induction of synthetic lethality in tumor cells producing 2HG: qHTS for the HT-1080-NT fibrosarcoma cell line. Potency, µM (doses to about 46.1 µM), actives largely listed as cytotoxic. HT-1080-NT fibrosarcoma viability, CellTiter-Glo ATP luminescence, 48 h. 360,000 tested, 1.6% active;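 further: NT is the 2HG producing partner of a matched IDH1 knockdown line; nearly all actives have a fitted effect of over 55% in size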
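HT-1080-NT; 750 cells/well; 5% FBS RPMI; 48 h compound, 37 degrees C; CellTiter-Glo luminescence; curve fitting and curve-class assignment.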
HepG2 viability = qHTS for Inhibitors of TGF-b: Cytotox Counterscreen; HepG2 CAGA-GFP viability, ATP luminescence, 18 h; 410,000 tested, 0.76% active; Potency, µM (doses to about 46.1 µM), usual class: cytotoxic
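HepG2 CAGA-GFP cells (1000/well, DMEM with 1% FBS) received compound, then TGF-beta at 500 pg/mL final, and were incubated 18 hours at 37 degrees C. Viability was read by CellTiter-Glo luminescence. Media-only wells were set as complete cell-killing and DMSO as no toxicity.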
KB-3-1 tox = qHTS assay for MDR1-selective chemotherapeutics: Primary screen using the parental adenocarcinoma cell KB-3-1; KB-3-1 viability, CellTiter-Glo ATP luminescence, 72 h; Potency, µM (series often up to 46.1 µM), most hits filed as cytotoxic; 400,000 tested, 1.4% active; further: nearly all actives have a fitted effect of over 60% in size
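Using CellTiter-Glo luminescence, growth of non-resistant KB-3-1 adenocarcinoma cells is assessed 72 h after pin-tool compound addition at 37 °C. Normalized responses across the concentration series yield fitted curves.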
TGFb inhibitor = qHTS for Inhibitors of TGF-b. HepG2 CAGA-GFP TGF-b/SMAD3 reporter, GFP fluorescence, 18 h; TGF-beta stimulated, 500 pg/mL final. Potency, µM (top dose mostly 46.1 µM), usual class: inhibitors. 410,000 tested, 1.2% active. AID 588855, 2011; further: nearly all actives have a fitted effect of over 65% in size
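Per well, imaged GFP fluorescence of HEPG2 CAGA-GFP cells gives the signal; cells get compound, then TGF-beta (500 pg/mL final), 18 h at 37 degrees C; %Activity versus -TGF-beta and +DMSO controls.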
HT1080 IDH1KD tx = qHTS for induction of synthetic lethality in tumor cells producing 2HG: qHTS for the HT-1080-IDH1KD cell line. HT-1080 IDH1 knockdown viability, ATP luminescence, 48 h. Potency, µM (doses to about 46.1 µM), hits mostly cytotoxic. 360,000 tested, 2% active. AID 686971, 2013
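Assay cells: HT-1080 with IDH1 knockdown, 750 per well, RPMI/5% FBS. Exposure: 48 h at 37 °C following 2 h pre-incubation. Read: CellTiter-Glo luminescence; fitted concentration-response, curve class assigned.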
KB-V1 MDR tox = qHTS assay for MDR1-selective chemotherapeutics: Primary screen using the drug-selected MDR subline cells KB-V1 | KB-V1 MDR cells viability, CellTiter-Glo, 72 h | 400,000 tested, 3.4% active | Potency, µM (series often up to 46.1 µM), most hits filed as cytotoxic | AID 1347076, 2019; further: nearly all actives have a fitted effect of over 60% in size
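KB-V1 cells (P-gp-expressing MDR subline of KB-3-1) in phenol-red-free DMEM with 10% FBS were exposed to library compounds over a concentration series for 72 h at 37 degrees C. Viability read by CellTiter-Glo luminescence; concentration-effect curves fitted after normalization.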
Hits are given with their value; i = inactive; ? = inconclusive; nt = no result given; ! = repeats disagree; [ ] = dose if it differs, or a comment. Rows were chosen to be rich in hits. Some 6.6% of all compounds tested hit in one or more screens of this group. The call rests on the fitted dose curve; in most records, active means well fitted curve in the direction sought with a large enough effect; inconclusive means small, poorly fitted or top-dose-only effect, or another doubt; inactive means no such curve, though single readings can be large; an effect the other way counts as inactive or inconclusive.

SMILES	HT1080NT lethal	HepG2 viability	KB-3-1 tox	TGFb inhibitor	HT1080 IDH1KD tx	KB-V1 MDR tox
O=C(/C=C/c1cccc([N+](=O)[O-])c1)N1CCN(Cc2ccc3c(c2)OCO3)CC1	i	i	i	i	i	i
Oc1ccc(N2CCN(c3ccnc4cc(Cl)ccc34)CC2)cc1	i	i	16µM	i	i	15µM
CC(C)c1ccc(-n2cccc2/C=C2/C(=N)N3C=CSC3=NC2=O)cc1	i	i	?	?	?	21µM
O=C1Cc2cc(S(=O)(=O)N3CCN(c4ccc([N+](=O)[O-])cc4)CC3)ccc2N1	nt	nt	i	nt	nt	i
CCC(=O)N1CCc2cc(S(=O)(=O)NC(CC(C)C)C(=O)Nc3cccc(C)c3C)ccc21 (centres undefined)	nt	i	i	i	nt	i
Cc1occc1C(=O)N=Nc1c(O)n(C)c2ccccc12	i	i	i	i	i	i
O=C(Cn1c(=O)oc2cc(S(=O)(=O)N3CCCCCC3)ccc21)Nc1cccc(C(F)(F)F)c1	nt	i	i	i	nt	i
CCOc1ccc(NC(=O)CSc2nc(=O)n(Cc3cccnc3)c3c2CCC3)cc1	i	i	i	i	i	i
COc1ccc(C(=O)Cn2c(C(C)=O)nc3ccccc32)cc1	i	i	?	?	?	3.3µM
CCCN(CCC)S(=O)(=O)c1ccc2c(c1)N(CC(=O)NC(C)c1ccccc1)C(=O)CS2 (centres undefined)	nt	i	i	i	nt	i
Cc1cccc(CSc2ncc(Cl)c(C(=O)Nc3sc4c(c3C(N)=O)CCCC4)n2)c1	nt	i	i	?	nt	i
CC(C)COC(=O)N1CCN(S(=O)(=O)c2ccc3c(c2)CCC3)CC1	i	i	i	?	i	14.6µM
Cc1ccc(OCCSc2nc3ccc(NC(=O)c4ccco4)cc3s2)cc1	nt	i	i	i	nt	i
CCOC(=O)c1ccc2c(c1)N(Cc1ccc(F)cc1Cl)C(=O)c1ccccc1S2	nt	i	nt	i	nt	nt
O=C(NCCCN1CCN(c2ccccc2F)CC1)c1ccc2nc(CCc3ccccc3)oc2c1	nt	11.2µM	nt	?	nt	nt
CC(=O)N1CCN(C(=O)CCc2nc3ccccc3c(=O)[nH]2)CC1	i	i	i	i	i	i
O=C1CCCC2=C1C1(CCCC1)N=C(Nc1nc3cc4ccccc4cc3o1)N2	nt	nt	i	nt	nt	i
CCOC(=O)c1c2c(c(=S)n(-c3ccccc3)c1N)CCC2	i	i	i	i	i	21µM
O=C(Nc1ccc2c(c1)OCCO2)C(CCc1ccccc1)N1CCC(Cc2ccccc2)CC1 (centres undefined)	i	i	i	i	i	23µM
c1ccc(Cn2nnc3c(N4CCCC4)ncnc32)cc1	i	i	i	i	?	18µM
Cc1cccc(-n2nnc(-c3nc(-c4ccccc4)no3)c2N)c1C	nt	i	i	i	nt	i
COc1cc(NC(=O)Cn2cc(S(=O)(=O)N3CCC(C)CC3)c3ccccc3c2=O)cc(OC)c1OC	nt	i	i	?	nt	i
CC(=O)Nc1cccc(-c2ccnc3c2CC(C)(C(=O)NCCC(F)(F)F)O3)c1 (centres undefined)	?	i	?	i	?	i
Cc1ccc(S(=O)(=O)NCc2ccc(C(=O)N3CCN(Cc4ccccc4)CC3)cc2)cc1	?	i	23µM	?	i	?
CCN(Cc1ccccc1)C(=O)Cn1c(=O)n(-c2cccc(C)c2)c(=O)c2c1c1cc(C)ccc1n2C	nt	i	i	i	nt	i
SMILES	HT1080NT lethal	HepG2 viability	KB-3-1 tox	TGFb inhibitor	HT1080 IDH1KD tx	KB-V1 MDR tox
N#Cc1c(N2CCCC2)nsc1-c1ccccc1	i	i	i	i	i	i
c1ccc(CNc2nnnn2-c2ccccc2)cc1	i	i	?	i	i	21µM
COc1ccccc1/C=C/c1nc(C#N)c(NCc2ccccc2)o1	nt	i	nt	nt	nt	nt
CCCCn1nnnc1C(c1cc2ccccc2o1)N(CCN(C)C)Cc1ccccc1 (centres undefined)	18µM	nt	?	nt	21µM	i
Cc1ccccc1C(=O)Nc1cccc(OCc2cc(=O)n3cccc(C)c3n2)c1	nt	i	nt	i	nt	nt
CCC[n+]1c(/C=C/c2c(OC)cc(OC)cc2OC)ccc2ccccc21	nt	i	1.3µM	i	nt	i
Cc1nc2ccccn2c1C(=O)NCc1ccc2c(c1)OCO2	i	i	i	i	i	16µM
COC(=O)c1ccc(NC(=O)COc2ccc(S(=O)(=O)N3CCCCC3)cc2)cc1	i	i	i	i	i	5.2µM
CCOC(=O)Cc1csc(NC(=O)c2csc(C)c2)n1	i	i	i	i	i	16.4µM
COc1ccc(NC(=O)C2Cc3c(-c4cccc(C(N)=O)c4)ccnc3O2)cc1 (centres undefined)	11.6µM	i	?	i	14.6µM	i
CC(=O)N/C(=C\c1ccccc1)C(=O)OCC(=O)NC1CCS(=O)(=O)C1 (centres undefined)	i	i	i	i	i	i
O=C(NC1CC1)c1cccc(Nc2ccc(-c3ccc4c(c3)OCCO4)nn2)c1	?	i	?	i	?	16.4µM
COc1cccc(-n2c(-c3ccccc3F)nc3c(cnn3-c3ccc(C)cc3)c2=O)c1	nt	i	16.4µM	?	nt	i
COc1ccc(NS(=O)(=O)c2ccc(NC(=O)N3CCCC3)cc2)cc1	nt	i	i	i	nt	i
Cc1ccc(S(=O)(=O)c2c(N)n(Cc3ccco3)c3nc4ccccc4nc23)cc1	?	i	?	i	?	i
c1ccc(-n2cnc3cc(NCc4cccs4)ccc32)cc1	?	i	?	?	i	10.3µM
CCCCNC(=O)C1(C)CCCCN1C(=O)c1ccc(C)c(F)c1 (centres undefined)	i	i	i	i	i	i
COc1cccc(C(=O)N(Cc2ccco2)c2ccccn2)c1	nt	i	i	i	nt	i
O=C(Nc1ccccc1)Nc1cc(OCC(F)(F)F)cc(OCC(F)(F)F)c1	6.51µM	11.2µM	?	?	7.31µM	16.4µM
COc1ccc(NC(=O)Cc2ccc(Cl)cc2)cc1NC(=O)c1ccco1	?	i	i	i	i	7.31µM

Assay outcomes: PubChem BioAssay, National Center for Advancing Translational Sciences (NCATS)
